Screening results (PubChem BioAssay)
In the library only some 3.3% were active in any assay of this set; here they are far more common.
PHOSPHO1 block = blocks human PHOSPHO1 phosphatase activity. inhibition, % at 13.3 µM. recombinant PHOSPHO1, absorbance phosphatase assay. Q8TCT1. 1.1% of 290,000 active. AID 1565; in the data active means inhibition above about 60%
Target sequence (Q8TCT1 whole entry, looked up): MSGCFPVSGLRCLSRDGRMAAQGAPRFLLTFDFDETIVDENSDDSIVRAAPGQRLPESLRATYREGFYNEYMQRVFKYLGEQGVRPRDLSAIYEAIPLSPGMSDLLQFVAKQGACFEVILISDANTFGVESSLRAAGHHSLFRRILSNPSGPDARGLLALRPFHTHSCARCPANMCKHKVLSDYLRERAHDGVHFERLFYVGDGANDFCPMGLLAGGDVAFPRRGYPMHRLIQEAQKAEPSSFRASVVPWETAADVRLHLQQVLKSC
Cl transport mod = modulators of human KCC2 chloride dependent transport | Q9H2X9 | KCC2 cells, thallium flux FluoZin-2 fluorescence | B-score of Tl+ flux slope (higher = more flux/activation; lower = inhibition) at 10 µM | 2.2% of 190,000 active;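 active means thallium flux slope and its plate-corrected score both differing from the plate sample mean at a set confidence after two filtering rounds, in either direction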;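 further: slope of fluorescence scaled to starting intensity during 10 to 20 s after thallium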
Cardio protect = modulators protecting cardiomyocytes from myocardial damage; H9c2 cardiomyocytes, H2O2 injury protection, ATPLite, 2 h; protection from H2O2 cell death, % at 20 µM; 0.63% of 360,000 active; AID 588492;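 active means compounds giving at least 50% protection of heart cells from peroxide-induced death in the single-dose screen, raw or plate-pattern-corrected value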;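 further: 0% = DMSO wells with peroxide and 100% = DMSO wells without peroxide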
Calb FLC = C. albicans growth modulation with fluconazole; 0.57% of 300,000 active; AID 1979; growth inhibition, % (test concentration not listed); C. albicans CaCi-2 (fluconazole-resistant clinical isolate) + fluconazole, Alamar Blue growth, 48 h;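 active means growth inhibition above about 58% in most replicates, limit read from the data, passing the limit was not always enough; inconclusive means exactly half the replicates above a set limit; inactive means most replicates below a set limit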;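 further: all wells also contain fluconazole at 8 µg/ml as a sub-toxic cotreatment; 0% = median of DMSO wells and 100% = median of geldanamycin control wells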
Efflux pump mplx = antifungal efflux pump inhibition, Nile Red retention; S. cerevisiae Candida pump triplex; inhibition, % at 10 µM; 0.44% of 330,000 active; AID 485275;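 active means plate passing quality check with inhibition over a set limit, or well fluorescence over plate mean plus 4 SD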;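 further: Nile Red retained in pooled yeast measured as flow cytometry median fluorescence; 0% = buffer negative control and 100% = Enniatin B positive control; higher means more Nile Red kept so more efflux inhibition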
* = called active by the depositor; i = inactive; ? = inconclusive; / = no result given.

SMILES | PHOSPHO1 block | Cl transport mod | Cardio protect | Calb FLC | Efflux pump mplx
Nc1ccc2nc(SCC(=O)N3CCOCC3)sc2c1 | 8 | -1.3 | 4 | -14 | 0
O=C(NNC(=O)c1sccc1-n1cccc1)c1ccccc1 | -2 | 1.9 | 4 | -4 | 0
O=C(Cn1nc(C(F)F)cc1C(F)F)NNC(=S)Nc1ccc([N+](=O)[O-])cc1 | 36 | / | 8 | 43 | 0
Cc1cnc(NC(=O)c2ccc(-c3ccc([N+](=O)[O-])cc3)o2)s1 | / | / | 4 | / | 0
CCNc1ccc2noc3c2c1C(=O)c1ccccc1-3 | 4 | -1.3 | 45 | 20 | 0
Cc1ccnc(N=Cc2c(O)ccc3oc4c(c23)CCCC4)c1 | -24 | -0.038 | / | / | 0
COc1ccc(C(C)(C)C)cc1NC(=O)COC(=O)c1nc2nccc(C)n2n1 | / | / | 6 | / | 0
COc1ccc(/C=C2\C(=O)NC(=S)N2C(=O)c2ccc(F)cc2)cc1 | -50 | 3.4* | -12 | -3 | 0
O=C(C[n+]1ccccc1)N/N=C/c1c(F)cccc1Cl | -3 | / | 1 | -1 | 0
CCC1COC(c2cccn2Cc2ccccc2Cl)=N1 (configuration not stated) | -4 | -1 | 1 | 19 | 0
CS(=O)(=O)Nc1cccc(NC(=O)c2cccc3c(-c4cccc(C(N)=O)c4)coc23)c1 | / | / | 54* | / | /
N#Cc1c(N2CCN(c3ccc([N+](=O)[O-])cc3)CC2)[n+](=O)c2ccc(Cl)cc2n1[O-] | / | / | -6 | / | /
COc1cc(-c2cc(-c3ccc(O)cc3)nc(N)c2C#N)ccc1O | 6 | -2 | 50* | 9 | 0
CNC[C@H](Cc1ccccc1)NC[C@@H](Cc1cccc2ccccc12)NCCc1ccc(C)cc1 | 10 | / | -22 | 111* | 0
Cc1ccccc1Nc1ncccc1C(=O)N1CCOCC1 | 27 | / | 2 | 109* | 0
O=C(c1cc(-c2ccccc2)nc2ccccc12)N1CCCC1 | 14 | / | -4 | 18 | 0
O=C(CCn1c(=O)oc2ccccc21)N(Cc1ccccc1)c1ccccc1 | 28 | -1 | 73* | -10 | 0
CCCCNC(=O)C1(C)CCC(=O)N1CCc1c[nH]c2ccccc12 (configuration not stated) | / | / | 3 | / | /
COc1ccc(/C=N/NC(=O)c2cccnc2)cc1CN1CCc2ccccc2C1 | -1 | 0.86 | 69* | -2 | 0
O=C(/C=C1\NC2(CCCC2)Cc2ccccc21)C(=O)N/N=C/c1ccccc1O | -18 | 0.1 | 80* | 95* | 0
CC(NC(=O)C12CC3(C)CC(C)(CC(C)(C3)C1)C2)C(=O)O (configuration not stated) | 16 | 0.23 | 7 | 10 | 0
Cc1ccc(C)c(N=Cc2cc3c(cc2[N+](=O)[O-])OCO3)c1 | -8 | -0.05 | 63* | 3 | 0
COc1ccc(-c2c3c(cc4ncn(Cc5ccccc5)c24)COC3=O)cc1 | / | / | 18 | / | 0
CCOC(=O)C1(Cc2cccc(OC)c2)CCCN(Cc2nccn2CC)C1 (configuration not stated) | 60* | -0.18 | -10 | -15 | 1
O=C(Nc1nnc(-c2ccc3c(c2)CCCC3)o1)c1ccc(Cl)cc1Cl | -18 | / | 29 | 85* | 0
SMILES | PHOSPHO1 block | Cl transport mod | Cardio protect | Calb FLC | Efflux pump mplx
O=C(NC1CCCCC1)C(c1ccc2ncccc2c1)N(Cc1ccc2c(c1)OCO2)C(=O)c1ccc2c(c1)OCCO2 (configuration not stated) | -22 | -2.8 | 4 | 6 | 0
COc1ccc(Br)cc1C1CC(=O)N2CN(C)CSC2=C1C#N (configuration not stated) | 48 | -1.8 | 6 | 4 | 0
Cn1cnnc1SCC(=O)N1N=C2/C(=C/c3ccco3)CCCC2C1c1ccco1 (configuration not stated) | 80* | 0.028 | -1 | -2 | 0
C=C(C)CNC(=S)N/N=C(\C)c1cccc(NC(C)=O)c1 | -7 | 0.22 | -4 | 5 | /
CCCCn1c(SCC(=O)NCc2ccco2)nc2ccccc2c1=O | 17 | 9.1* | 16 | 0 | 0
Clc1ccc(C[n+]2cc(-c3ccccc3)n3c2CCC3)cc1Cl | -9 | 1.3 | -9 | -38 | 0
CCOC(=O)CN1NC2(CCC(C(C)(C)C)CC2)NC1=S (configuration not stated) | 56 | 0.074 | 7 | -9 | 0
O=C(O)c1ccc(COc2ccc(/C=N/NC(=O)c3cccs3)cc2)cc1 | 77* | -3.2 | 6 | -5 | 0
COc1ccc(NC(=O)/C(C#N)=C\c2ccc(N3CCOCC3)o2)cc1 | 45 | i | -19 | 103* | 1
CCCCCc1nc2c(=O)n(C)c3ccccc3c2o1 | -11 | -1 | 0 | -13 | 0
Cc1cc(C)cc(C(=O)NC(=S)Nc2ccc3c(c2)OCCO3)c1 | -19 | 1 | -13 | 19 | 0
Cn1c(/C(C#N)=C(\O)c2cccc(F)c2)nc2ccccc21 | 31 | / | 10 | 1 | 0
CCN(CC)CCNC(=O)c1ccc(NC(=O)c2cc(S(=O)(=O)N3CCCCC3)ccc2N2CCOCC2)cc1 | / | / | 2 | / | /
Cc1ccc(S(=O)(=O)NNC(=O)Nc2ccc([N+](=O)[O-])cc2)c(C)c1 | 18 | / | -6 | -7 | 0
CCCc1c(O)nc(SC2CC(=O)N(c3cc(OC)ccc3OC)C2=O)[nH]c1=O (configuration not stated) | 15 | -0.05 | 4 | -3 | 0
Cc1cc(NC(=O)c2cccc(Oc3ccccc3)c2)n[nH]1 | 40 | -0.86 | -17 | 96* | 0
COc1cc(OC)c(NC(=O)c2cncn2-c2ccc(F)cc2)cc1Cl | 20 | / | -7 | 20 | 0
Nc1ccn(CC(=O)N[C@H](CO)Cc2c[nH]c3ccccc23)c(=O)n1 | / | / | 0 | / | 0
CCCCc1nnc(NC(=O)C(C)Sc2nc(N)cc(=O)[nH]2)s1 (configuration not stated) | -5 | / | -8 | 76* | 0
Cc1cc(NC(=O)CSc2nc(C)c(C)n2CC(C)C)no1 | / | / | -2 | / | 0
CCCCNS(=O)(=O)c1cccc(NC(=O)[C@@H]2O[C@H](CO)[C@@H](O)[C@H]2O)c1 | / | / | -1 | / | /
Cn1c(O)c(N=Nc2nc(-c3ccccc3)cs2)c2ccccc21 | 1 | 52* | 62* | 7 | 0
CCN(CC(=O)Nc1ccc(OC)cc1)C(=O)CCc1nc2ccccc2c(=O)[nH]1 | / | / | 90* | / | 0
Cc1cc(C)c2ccc(N)nc2c1O | 20 | -0.4 | 60* | 107* | 0
CCOC(=O)c1c(N)sc2c1CCSC2 | 65* | -0.46 | 10 | 1 | 0
SMILES | PHOSPHO1 block | Cl transport mod | Cardio protect | Calb FLC | Efflux pump mplx
Cn1cccc1C(=O)OCc1csc(-c2ccccc2)n1 | 100* | -1.9 | -26 | -30 | 0
CCCC(=O)N1CCN(c2ccc([N+](=O)[O-])c(NC(C)c3ccccc3)c2)CC1 (configuration not stated) | 3 | -4.6* | 12 | 49 | 0
CCN(CC)S(=O)(=O)c1ccc(N/N=C(\C)c2ccc(OC)cc2O)nc1 | 44 | -1 | 40 | 91* | 0
CC12CC(c3ccccc3O1)N(C(=O)c1ccco1)C(=S)N2c1ccc(F)cc1 (configuration not stated) | 71* | -0.8 | 0 | 26 | 0
Cc1cc(SCC(=O)NN)c2cc(Br)ccc2n1 | -15 | -0.15 | 4 | -1 | 0
O=c1[nH]c(=S)[nH]nc1Cc1ccc(Cl)c(Cl)c1 | -11 | / | -2 | 91* | 0
Nc1c(C(=O)Nc2ccccc2)sc2nc3c(c(-c4ccco4)c12)CCC3 | 87* | 0.22 | 0 | -2 | 0
O=C(c1ccc(N2CCCCC2)c([N+](=O)[O-])c1)N1CCOCC1 | 43 | -0.48 | 0 | -6 | 0
